Results filed as inconclusive are left out. The source made the active and inactive calls. Unless noted, calls follow the shape of the dose curve; as a rule, active = well fitted curve in the direction sought with a large enough effect; inconclusive = small, poorly fitted or top-dose-only effect, or another doubt; inactive = no such curve, though single readings can be large; an effect the other way counts as inactive or inconclusive.
Experiments:
[1] = qHTS Validation Assay to Find Inhibitors of Chronic Active B-Cell Receptor Signaling (AID 485345; active = well fitted curve in the direction sought with a large enough effect in the main read-out, with a control signal flat, not every such curve was filed as active)
In short: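 TMD8 ABC-DLBCL cells with dox-inducible green luciferase–IκBα fusion and red native luciferase; compounds 46 uM–3 nM, 4 h at 37C with doxycycline in 0.5% FBS IMDM. Green/red ratio normalized to basal and 10 uM MG-132.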

[2] = molecular target: Beta-2 adrenergic receptor (Homo sapiens) (UniProt P07550); assay: qHTS validation assay of beta-arrestin-biased ligands of beta2-adrenergic receptor (AID 485366)
Chain of Beta-2 adrenergic receptor (Homo sapiens) (P07550 whole entry, looked up): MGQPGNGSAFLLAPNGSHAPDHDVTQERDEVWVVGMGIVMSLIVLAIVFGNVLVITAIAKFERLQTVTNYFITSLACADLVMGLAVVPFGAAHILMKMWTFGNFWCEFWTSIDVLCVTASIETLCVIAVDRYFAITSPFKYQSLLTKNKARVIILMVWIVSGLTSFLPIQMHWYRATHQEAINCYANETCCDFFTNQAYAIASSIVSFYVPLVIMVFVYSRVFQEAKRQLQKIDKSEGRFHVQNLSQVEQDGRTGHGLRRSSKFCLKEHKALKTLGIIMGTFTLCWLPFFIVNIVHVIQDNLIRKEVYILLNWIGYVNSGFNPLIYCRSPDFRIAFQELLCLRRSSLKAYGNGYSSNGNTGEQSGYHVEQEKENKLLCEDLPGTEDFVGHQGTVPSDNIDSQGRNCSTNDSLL
In short: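 Values derive from curve-fitted %Activity of a luminescent beta-arrestin recruitment reporter; compounds tested up to 46 microM on Tango cells for 18 hr at 37 degrees C, 5% CO2.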

[3] = molecular target: Thioredoxin reductase 1, cytoplasmic (Rattus norvegicus) (UniProt O89049); assay: qHTS Assay for Substrates of Mammalian Selenoprotein Thioredoxin Reductase 1 (TrxR1) (AID 488772);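 also: NADPH fluorescence in the first read after selenite addition and not the 8 min delta; series mostly up to about 57 µM; a drop in NADPH fluorescence below the no-compound background marks a TrxR1 substrate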
Chain of Thioredoxin reductase 1, cytoplasmic (Rattus norvegicus) (O89049 whole entry, looked up): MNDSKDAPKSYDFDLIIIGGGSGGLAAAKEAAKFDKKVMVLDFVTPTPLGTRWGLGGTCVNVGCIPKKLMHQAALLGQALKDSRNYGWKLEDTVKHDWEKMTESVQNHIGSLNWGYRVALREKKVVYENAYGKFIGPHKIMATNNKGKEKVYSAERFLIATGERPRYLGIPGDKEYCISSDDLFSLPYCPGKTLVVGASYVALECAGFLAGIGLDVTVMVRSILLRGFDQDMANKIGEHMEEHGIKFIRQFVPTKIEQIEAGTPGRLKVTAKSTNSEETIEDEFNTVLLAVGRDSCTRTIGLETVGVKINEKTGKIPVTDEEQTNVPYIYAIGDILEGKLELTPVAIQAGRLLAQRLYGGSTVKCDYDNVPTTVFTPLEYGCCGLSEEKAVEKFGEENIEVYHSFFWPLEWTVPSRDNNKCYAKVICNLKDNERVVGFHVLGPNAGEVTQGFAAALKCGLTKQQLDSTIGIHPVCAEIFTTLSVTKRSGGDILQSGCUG
In short: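 Quantitative HTS in Tris-HCl buffer at pH 7.5 with EDTA and Tween-20, using rat TrxR1, 400 uM NADPH and 400 uM selenite (final). A fall in initial NADPH fluorescence relative to background marked substrate behaviour.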

[4] = molecular target: Flap endonuclease 1 (Homo sapiens) (UniProt P39748); assay: qHTS Validation Assay for the Inhibitors of Human Flap endonuclease 1 (FEN1) (AID 488816)
Chain of Flap endonuclease 1 (Homo sapiens) (P39748 whole entry, looked up): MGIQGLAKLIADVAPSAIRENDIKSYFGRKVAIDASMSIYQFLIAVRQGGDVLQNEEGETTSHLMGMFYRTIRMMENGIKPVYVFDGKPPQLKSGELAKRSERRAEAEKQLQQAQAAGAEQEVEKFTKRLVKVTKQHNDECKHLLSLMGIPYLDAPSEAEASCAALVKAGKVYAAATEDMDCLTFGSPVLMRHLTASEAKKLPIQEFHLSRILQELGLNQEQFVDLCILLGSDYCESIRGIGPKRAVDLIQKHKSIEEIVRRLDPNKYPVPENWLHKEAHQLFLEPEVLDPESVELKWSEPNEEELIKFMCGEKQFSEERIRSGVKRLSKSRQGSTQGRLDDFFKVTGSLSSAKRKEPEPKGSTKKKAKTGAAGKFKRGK
In short: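 FEN1, dispensed as a 10 nM reagent, was preincubated with pin-transferred compounds for 15 min at room temperature before substrate was added (50 nM final). Plates were read at 0 and 15 min, and a four-parameter Hill equation was fitted to the concentration-response data.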

[5] = molecular target: M-phase phosphoprotein 8 (Homo sapiens) (UniProt Q99549); assay: qHTS Validation Assay for Inhibitors for MPP8 Chromodomain Interactions with Methylated Histone Tails (AID 488949);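 also: 50 nM MPP8 with 50 nM peptide preformed then compounds added for 30 min; AlphaScreen signal from MPP8 chromodomain bound to biotinylated H3K9me3 peptide; top concentration of the series differs between compounds; nearly all actives have a fitted effect of over 55% in size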
Chain of M-phase phosphoprotein 8 (Homo sapiens) (Q99549 whole entry, looked up): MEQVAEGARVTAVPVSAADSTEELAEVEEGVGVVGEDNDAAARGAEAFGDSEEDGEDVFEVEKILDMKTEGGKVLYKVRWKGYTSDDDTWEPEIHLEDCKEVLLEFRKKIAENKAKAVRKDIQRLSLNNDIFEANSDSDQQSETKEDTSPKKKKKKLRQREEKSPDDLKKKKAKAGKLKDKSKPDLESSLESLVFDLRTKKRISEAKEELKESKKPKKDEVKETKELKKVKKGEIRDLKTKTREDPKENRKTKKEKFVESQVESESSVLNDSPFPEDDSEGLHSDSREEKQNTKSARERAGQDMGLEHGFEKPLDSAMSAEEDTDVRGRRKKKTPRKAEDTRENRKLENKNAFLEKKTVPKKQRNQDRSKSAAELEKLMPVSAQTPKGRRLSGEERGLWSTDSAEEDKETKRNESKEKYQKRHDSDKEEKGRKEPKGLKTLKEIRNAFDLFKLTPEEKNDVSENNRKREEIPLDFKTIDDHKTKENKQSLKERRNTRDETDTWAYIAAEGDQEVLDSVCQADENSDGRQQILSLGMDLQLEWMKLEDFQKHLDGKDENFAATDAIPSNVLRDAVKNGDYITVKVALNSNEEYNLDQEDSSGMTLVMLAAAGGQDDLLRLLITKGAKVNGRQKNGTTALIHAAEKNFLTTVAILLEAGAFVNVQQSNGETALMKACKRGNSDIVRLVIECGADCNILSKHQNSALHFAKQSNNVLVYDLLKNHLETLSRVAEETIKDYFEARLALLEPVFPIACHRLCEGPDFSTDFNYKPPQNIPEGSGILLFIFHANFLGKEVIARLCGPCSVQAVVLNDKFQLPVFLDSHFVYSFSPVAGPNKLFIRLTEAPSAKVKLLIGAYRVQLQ
In short: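 50 nM MPP8 + 50 nM b-H3K9me3 peptide, PBS pH 7.4/0.01% Tween-20, 30 min RT; + cpd 30 min RT; + AlphaScreen donor/Ni-chelate acceptor beads 10 ug/mL final, 30 min dark; luminescence read.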

[6] = molecular target: Methanococcus maripaludis chaperonin (MmCpn) (UniProt Q6LX38); assay: High-Throughput Screening for Modulators of Cytosolic Chaperonin Activity: MmCpn Primary Screen (AID 488978);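 also: 50 nM MmCpn enzyme hydrolysing 30 µM ATP at 37 °C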
Chain of Methanococcus maripaludis chaperonin (MmCpn) (Q6LX38 1-543): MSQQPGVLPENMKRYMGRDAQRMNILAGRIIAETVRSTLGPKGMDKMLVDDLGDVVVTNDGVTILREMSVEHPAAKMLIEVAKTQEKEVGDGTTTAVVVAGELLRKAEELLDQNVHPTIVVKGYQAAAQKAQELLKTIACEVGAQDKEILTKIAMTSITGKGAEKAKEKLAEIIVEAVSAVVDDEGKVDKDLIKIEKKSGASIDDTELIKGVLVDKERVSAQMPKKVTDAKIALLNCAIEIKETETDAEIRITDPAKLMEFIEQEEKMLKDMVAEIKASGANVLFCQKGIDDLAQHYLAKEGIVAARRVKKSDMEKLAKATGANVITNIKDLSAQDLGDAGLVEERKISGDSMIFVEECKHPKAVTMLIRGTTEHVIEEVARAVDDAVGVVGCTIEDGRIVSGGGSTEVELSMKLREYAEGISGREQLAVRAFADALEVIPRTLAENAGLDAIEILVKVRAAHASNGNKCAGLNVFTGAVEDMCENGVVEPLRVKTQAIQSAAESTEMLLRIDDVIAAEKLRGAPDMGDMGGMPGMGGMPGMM
In short: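 Steps: chaperonin 50 nM final; add compound, 5 min RT; start with ATP, 30 uM final; hold 10 min at 37C; add ADP Transcreener HTRF reagent, 5 min; read ex 320, em 590 and 665 nm.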

[7] = molecular target: Transient receptor potential cation channel subfamily V member 1 (Homo sapiens) (UniProt Q8NER1); assay: HTS Assay for Compounds that Act as Enhancers of the Vanilloid Receptor 1 (AID 488979)
Chain of Transient receptor potential cation channel subfamily V member 1 (Homo sapiens) (Q8NER1 whole entry, looked up): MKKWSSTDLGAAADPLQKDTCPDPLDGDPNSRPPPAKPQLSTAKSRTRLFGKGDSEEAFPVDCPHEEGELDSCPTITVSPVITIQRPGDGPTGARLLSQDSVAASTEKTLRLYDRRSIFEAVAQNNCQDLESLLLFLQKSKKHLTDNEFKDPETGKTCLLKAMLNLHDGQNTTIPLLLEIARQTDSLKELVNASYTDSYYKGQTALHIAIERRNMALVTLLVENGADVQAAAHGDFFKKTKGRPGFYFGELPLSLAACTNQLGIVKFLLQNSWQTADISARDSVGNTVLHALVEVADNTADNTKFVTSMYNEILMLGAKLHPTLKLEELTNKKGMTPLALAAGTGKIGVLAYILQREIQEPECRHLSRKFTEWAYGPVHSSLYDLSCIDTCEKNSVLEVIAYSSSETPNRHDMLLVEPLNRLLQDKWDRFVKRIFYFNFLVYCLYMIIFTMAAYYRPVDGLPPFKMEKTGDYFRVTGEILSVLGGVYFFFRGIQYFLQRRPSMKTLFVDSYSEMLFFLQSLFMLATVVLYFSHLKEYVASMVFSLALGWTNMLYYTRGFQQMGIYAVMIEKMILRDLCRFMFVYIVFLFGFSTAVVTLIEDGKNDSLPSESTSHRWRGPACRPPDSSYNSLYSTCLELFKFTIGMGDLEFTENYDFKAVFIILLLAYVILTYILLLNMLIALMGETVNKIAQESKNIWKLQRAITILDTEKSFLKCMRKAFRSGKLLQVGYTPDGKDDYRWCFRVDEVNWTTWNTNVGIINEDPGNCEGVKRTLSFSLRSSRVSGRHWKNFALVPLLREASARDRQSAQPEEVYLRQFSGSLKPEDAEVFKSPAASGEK
In short: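 TRPV1-expressing cells loaded with Fluo-8 calcium dye; compounds added and calcium influx read kinetically for 3 min (agonist phase), then capsaicin at EC20 added and read 2 min more for enhancement. Fluorescence ex 480/em 520 nm.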

[8] = molecular target: Thyrotropin receptor (Homo sapiens) (UniProt P16473); assay: qHTS Assay for Antagonists of the Thyroid Stimulating Hormone Receptor (AID 488980); also: series mostly up to about 58 µM
Chain of Thyrotropin receptor (Homo sapiens) (P16473 whole entry, looked up): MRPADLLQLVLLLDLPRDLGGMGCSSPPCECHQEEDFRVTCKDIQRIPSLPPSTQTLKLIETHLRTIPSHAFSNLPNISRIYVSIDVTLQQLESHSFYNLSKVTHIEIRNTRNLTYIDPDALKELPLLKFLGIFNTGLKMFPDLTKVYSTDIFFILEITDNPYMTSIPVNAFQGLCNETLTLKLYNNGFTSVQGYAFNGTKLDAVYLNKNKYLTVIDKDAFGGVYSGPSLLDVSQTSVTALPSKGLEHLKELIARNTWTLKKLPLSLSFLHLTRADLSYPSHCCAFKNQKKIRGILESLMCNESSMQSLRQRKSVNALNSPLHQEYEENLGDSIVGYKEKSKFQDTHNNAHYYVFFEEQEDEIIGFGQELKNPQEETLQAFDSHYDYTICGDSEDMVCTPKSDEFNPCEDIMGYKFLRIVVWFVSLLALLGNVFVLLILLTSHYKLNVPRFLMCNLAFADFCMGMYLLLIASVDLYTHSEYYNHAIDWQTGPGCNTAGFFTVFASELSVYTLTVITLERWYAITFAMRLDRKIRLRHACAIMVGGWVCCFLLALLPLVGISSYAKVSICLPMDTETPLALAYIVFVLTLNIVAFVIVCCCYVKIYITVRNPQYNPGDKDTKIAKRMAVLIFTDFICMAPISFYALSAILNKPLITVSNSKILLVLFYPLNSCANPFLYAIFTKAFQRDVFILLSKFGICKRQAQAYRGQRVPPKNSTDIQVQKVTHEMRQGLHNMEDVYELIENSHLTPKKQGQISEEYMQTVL
In short: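 Readout is cAMP by HTRF competition between cellular cAMP and cAMP-d2 for a cryptate-labelled antibody. Antagonism was assessed in TSHR-transfected HEK293 cells stimulated with 4 nM TSH (EC80, final) in the presence of RO 20-1724.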

[9] = Quantitative high throughput screen for delayed death inhibitors of the malarial parasite plastid, 96 hour incubation (AID 488745); also: series mostly up to about 29 µM; nearly all actives have a fitted effect of over 70% in size
In short: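 P. falciparum carrying an integrated firefly luciferase reporter, grown in erythrocytes (2% hematocrit, 0.1% parasitemia final) in RPMI 1640/0.5% Albumax, was exposed to compound for 96 h (two generations) at 37 C, 5% CO2. Luminescence decrease indicated growth inhibition.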

[10] = Quantitative high throughput screen for delayed death inhibitors of the malarial parasite plastid, 48 hour incubation (AID 488752); also: nearly all actives have a fitted effect of over 65% in size
In short: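 Erythrocytes infected with P. falciparum carrying an integrated firefly luciferase reporter (2% hematocrit, 0.1% parasitemia final) were exposed to compounds in RPMI 1640/0.5% Albumax for 48 h at 37 C, 5% CO2. Growth inhibition was scored as reduced luminescence.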

Measured: outcome

Oc1ccc(/C=C/c2cc(O)cc(O)c2)cc1
not listed: [9] | [10]
inactive: all other assays above

O=C(NCCNCC(O)COc1ccc(O)cc1)N1CCOCC1 (stereo not given)
inactive: [9] | [10] | [5] | [7] | [8]

O=c1[nH]c(=O)n([C@H]2C[C@H](O)[C@@H](CO)O2)cc1/C=C/Br
inactive: [10] | [5] | [7] | [8]

C[C@@](Cc1ccc(O)c(O)c1)(NN)C(=O)O
inactive: [5] | [7] | [8]

Cc1cc(C)c(NC(=O)C[C@H](CC(=O)O)c2cccc3ccccc23)c(C(=O)N2CCC3(CCCC3)CC2)c1
inactive: [9] | [10] | [5] | [7] | [8]

From PubChem BioAssay (NCATS)
